An excerpt weighted towards active compounds, which were near 5.4% of everything screened.
HSF1 inhib = HSF1 inhibition; NIH3T3-HGL HSE-luciferase, MG132-induced, luminescence 8 h; stronger effect = lower value; 0.77% of 300,000 active; activity change, negative = inhibition, % at 7.5 µM (by protocol);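 active = more than half of replicate wells show activity change below -50%, luminescence cut by over half; inconclusive = some wells, but at most half, below -50%; inactive = no replicate well below -50%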;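 also: luciferase reports HSF-1 transcriptional activity via heat shock element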
AHR act = activates the human aryl hydrocarbon receptor; P35869; AHR-responsive luciferase reporter cells, luminescence; activation, % at 5 µM; 2.5% of 320,000 active; in the data active = activation above about 47%
HSF-1 act = increases HSF-1 driven luciferase reporter signal; NIH3T3-HGL HSF-1 luciferase reporter, MG132, 8 h; 100% = twice DMSO control signal; activation, % at 9 µM; 1.7% of 300,000 active; AID 504408;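 active = mean replicate activation of at least 50% with a set share of replicates each reaching 50%; inconclusive = only one of those two conditions met; inactive = mean below 50% and too few replicates reaching it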
NR0B1 inh = NR0B1 (DAX1) inhibition | P51843 | HEK293 Gal4-DAX1 luciferase reporter, luminescence | inhibition, % at 6.75 µM | 0.99% of 340,000 active;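 active = inhibition above the mean over all tested compounds plus 3 SD, cut at about 4.2% in these data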;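 also: inhibition shows as a rise in luminescence from relieved DAX1 repression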
Target sequence (P51843 207-470 limits assumed): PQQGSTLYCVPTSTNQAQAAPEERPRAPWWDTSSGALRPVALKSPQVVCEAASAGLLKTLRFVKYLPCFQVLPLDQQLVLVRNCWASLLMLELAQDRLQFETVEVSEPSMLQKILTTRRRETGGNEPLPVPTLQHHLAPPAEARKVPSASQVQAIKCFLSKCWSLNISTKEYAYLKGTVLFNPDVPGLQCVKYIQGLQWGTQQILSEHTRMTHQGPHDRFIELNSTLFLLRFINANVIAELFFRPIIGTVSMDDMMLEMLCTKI
GAA850 FXN act = frataxin GAA850 promoter activation; AID 540364; 0.56% of 360,000 active; activation, % at 6 µM; HEK293 lucGAA850 FXN promoter luciferase reporter, 24 h; percent of 10 µM SAHA response;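 active = activation above the average of all compounds screened plus 3 SD, cutoff fixed separately per campaign, cut at about 7.5% in these data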
GAA30 FXN cntr = activates GAA30 frataxin promoter, counter-screen for GAA850 activators | shares compounds with GAA850 FXN act | HEK293 lucGAA30 FXN promoter luciferase, 24 h; DMSO = 0%, 5 µM ipriflavone = 100% | activation, % at 6 µM | 66% of 1,900 active;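 active = mean activation above the mean of solvent-only control wells plus 3 SD, cut at about 22% in these data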;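 also: counterscreen of GAA850 promoter hits where activity marks nonselective or luminescence artifacts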
GAA850 confirm = GAA850 FXN promoter activation confirmation; shares compounds with GAA850 FXN act; HEK293 lucGAA850 FXN promoter luciferase reporter, 24 h; 100% = activation by SAHA; activation, % at 6 µM; 86% of 1,900 active;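 active = mean activation above a set limit taken from the primary screen, cut at about 8% in these data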
Each line names hits and unclear results; the compound was inactive in the other large screens (follow-up assays come after a bar, where shown); ! = repeats disagree.

Cc1cc(C)cc(N2C(=O)NC(=O)/C(=C\C=C\c3ccco3)C2=O)c1	HSF-1 act inconclusive, GAA850 FXN act 8.9 | GAA30 FXN cntr inactive | GAA850 confirm inactive
CCC(=NC(C)c1ccccc1)c1c(O)[nH]c(=O)[nH]c1=O (centres undefined)	GAA850 FXN act 8.5 | GAA30 FXN cntr inactive | GAA850 confirm 10.1
C=CCNC(=O)c1c(N)n(Cc2ccco2)c2nc3ccccc3nc12	HSF-1 act 133.9, GAA850 FXN act 9.6 | GAA30 FXN cntr inactive | GAA850 confirm 8.6
CCN1C(=O)C(=Cc2ccc(C)s2)C(=O)N(CC)C1=S	GAA850 FXN act 9.0 | GAA30 FXN cntr 79.4 | GAA850 confirm 45.3
CC1(C)CC(=O)CC(C)(C)N1O	none (no result: HSF1 inhib, AHR act, HSF-1 act)
CN(C)[C@@H]1C(=O)C(C(N)=O)=C(O)[C@@]2(O)C(=O)C3=C(O)c4c(O)cccc4[C@@](C)(O)C3[C@H](O)C12 (some centres undefined)	GAA850 FXN act 14.6! | GAA30 FXN cntr 28.3 | GAA850 confirm 9.1
O=[N+]([O-])c1[nH]cnc1Br	none (no result: HSF1 inhib, AHR act, HSF-1 act)
COc1ccc(-c2ccc3n2Cc2cnnn2-c2ccccc2-3)cc1	none (no result: HSF1 inhib, AHR act, HSF-1 act)
Cc1ccc(N2C(=O)NC(=O)/C(=C/C=C/c3ccco3)C2=O)cc1	HSF-1 act inconclusive
Cc1ccc(OP2(=O)Nc3cc(C)c(C)cc3S2)cc1 (centres undefined)	none (no result: HSF1 inhib, AHR act, HSF-1 act)
CC(C)c1ccc(N2C(=O)NC(=O)/C(=C/C=C/c3ccco3)C2=O)cc1	GAA850 FXN act 8.7 | GAA30 FXN cntr inactive | GAA850 confirm 20.0
COc1ccc(OC(=O)N(C)C[C@@H]2OCc3ccccc3-c3c(n(C)c4ccccc34)C(=O)N([C@H](C)CO)C[C@@H]2C)cc1	GAA850 FXN act 11.7 (no result: HSF1 inhib, AHR act, HSF-1 act) | GAA30 FXN cntr inactive | GAA850 confirm 9.1
COc1ccc(/C=N/N=C(/N)N[N+](=O)[O-])c(OC)c1	GAA850 FXN act 9.7 | GAA30 FXN cntr 74.7 | GAA850 confirm 26.5
CN(C)[C@@H]1C(=O)C(C(N)=O)=C(O)[C@@]2(O)C(=O)C3=C(O)c4c(O)ccc(Cl)c4[C@@](C)(O)C3C[C@@H]12 (some centres undefined)	GAA850 FXN act 13.7 (no result: HSF1 inhib, AHR act, HSF-1 act) | GAA30 FXN cntr inactive | GAA850 confirm inactive
COc1ccc(OC(=O)N(C)C[C@H]2OCc3cnnn3CCCC(=O)N([C@H](C)CO)C[C@@H]2C)cc1	none (no result: HSF1 inhib, AHR act, HSF-1 act)
O=C1NC(=S)NC(=O)C1c1ccccc1	none (no result: HSF1 inhib, AHR act, HSF-1 act)
c1ccc2[nH]c(CCN3CCCCC3)nc2c1	none (no result: HSF1 inhib, AHR act, HSF-1 act)
CS(=O)(=O)c1ccc(C2=C(CNC(=O)c3nccs3)[C@H]3CC[C@@H](C2)N3Cc2ccco2)cc1	none (no result: HSF1 inhib, AHR act, HSF-1 act)
